Measured values reported in PubChem BioAssay.
The source made the active and inactive calls.

Experiments:
[1] = target: Albumin (Bos taurus) (UniProt P02769); test: bovine serum albumin binders on microarray, profiling panel, artefact control for SMM control protein annotation, biochemical, small-molecule microarray, Alexa647 label, 635/667 nm fluorescence (AID 1118); settings: BSA-A647 binding, fluorescence 635 nm, higher = more signal;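 also: score merges 667 nm emission intensity and signal-to-noise per printed compound spot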
[2] = small-molecule microarray binders of probe aXIP, primary screen, biochemical, NeuroSMM set, 635/667 nm fluorescence (AID 1119); settings: higher = more signal, called active from +8 up or from −8 down;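 also: probe is the protein aXip251-270 applied at 1 µg/mL to compound-printed slides; binding of probe to printed compounds measured as 667 nm fluorescence plus signal to noise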
[3] = small-molecule binders of probe aNOTCH3, primary screen, biochemical, small-molecule microarray, 635/667 nm fluorescence (AID 1120); settings: higher = more signal;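 also: probe is a biotin-tagged antibody raised against NOTCH3 rather than NOTCH3 protein; score merges spot fluorescence near 667 nm with spot signal to noise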
[4] = small-molecule binders of probe aNOTCH2, primary screen, biochemical, small-molecule microarray, 635/667 nm fluorescence (AID 1121); settings: higher = more signal;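 also: score merges feature fluorescence read at 667 nm with its signal to noise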
[5] = target: Carbonic anhydrase 2 (Homo sapiens) (UniProt P00918); test: CAII small-molecule binders, profiling panel, biochemical, small-molecule microarray, Alexa647-labelled CAII (AID 1122); settings: CAII-A647 binding fluorescence, higher = more signal
[6] = COS7 lysate on small-molecule microarray, probe aHis, 635 nm (AID 1123); settings: COS7 cell lysate, fluorescence, higher = more signal;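 also: z-score combines 667nm fluorescence intensity with signal-to-noise per printed compound spot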
[7] = compound binding in COS7 lysate, probe aLAP1, primary screen, cell lysate, small-molecule microarray (AID 1124); settings: probe aLAP1, fluorescence, higher = more signal;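 also: lysate comes from COS7 cells expressing LAP1 and is applied at 0.3 µg/mL; score merges spot fluorescence near 667 nm with signal-to-noise over triplicate slides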
[8] = test system: Sam68 (KHDRBS1); test: Sam68 small-molecule binders, primary screen, biochemical, small-molecule microarray, 635 nm fluorescence (AID 1125); settings: small-molecule microarray binding, higher = more signal;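 also: score merges 667 nm channel intensity with signal to noise over triplicate slides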
[9] = test system: Chordin-like protein 2 (CHRDL2); test: CHRDL2 small-molecule binders, primary screen, biochemical, small-molecule microarray, 635 nm fluorescence (AID 1126); settings: small-molecule microarray binding, fluorescence 635 nm; higher = more signal;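 also: printed compound slides probed with Chrdl2 protein at 4 µg/mL for 1 h at 4 C; score merges 667 nm emission intensity with signal to noise over three replicate slides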
[10] = target: Concanavalin-A (Canavalia ensiformis) (UniProt P02866); test: ConA small-molecule binders, primary screen, artefact control for SMM control protein annotation, biochemical, small-molecule microarray, Alexa647 label, 635 nm (AID 1127); settings: ConA-A647 binding fluorescence, higher = more signal;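 also: z combines 667 nm emission intensity with signal-to-noise across three replicate slides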
[11] = anti-His antibody binders, primary screen, artefact control for SMM control protein annotation, biochemical, small-molecule microarray, 635 nm fluorescence (AID 1128); settings: anti-His Alexa647 antibody binding, higher = more signal;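 also: score merges feature fluorescence with signal-to-noise for each printed compound spot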
[12] = test system: Human papillomavirus type 1a E7 protein (residues 1-88); test: HPV1a E7 small-molecule binders, primary screen, biochemical, small-molecule microarray, residues 1-88, 635 nm (AID 1129); settings: small-molecule microarray binding, fluorescence 635 nm; higher = more signal
[13] = target: Focal adhesion kinase 1 (Homo sapiens) (UniProt Q05397); test: small-molecule microarray binders of FAK, primary screen, biochemical, 635/667 nm fluorescence, BSA, DTT (AID 1130); settings: PTK2 binding, 635 nm fluorescence, higher = more signal;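 also: composite of spot emission at 667 nm and signal to noise over triplicate slides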
[14] = test system: Fibrinogen (Alexa647-labelled); test: fibrinogen binders on compound microarrays, profiling panel, artefact control for SMM control-protein annotation, biochemical, small-molecule microarray, 635/667 nm fluorescence (AID 1131); settings: fibrinogen-A647 binding fluorescence, higher = more signal;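 also: z-score merges 667 nm fluorescence with per-spot signal-to-noise over triplicate slides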
[15] = target: Follistatin (Homo sapiens) (UniProt P19883); test: follistatin binders on small-molecule microarrays, primary screen, biochemical, small-molecule microarray, 635/667 nm fluorescence (AID 1132); settings: FST binding, 635 nm fluorescence, higher = more signal
[16] = target: Fibroblast growth factor 2 (Homo sapiens) (UniProt P09038); test: FGF2 binders on small-molecule microarrays, primary screen, biochemical, small-molecule microarray, 635/667 nm fluorescence (AID 1133); settings: small-molecule microarray binding, FGF2, fluorescence 635/667; higher = more signal
[17] = mitochondrial membrane potential change in A549 cells, profiling panel, cell-based, JC-1 fluorescence, basal, 24 h, 100 nL (AID 1138); settings: higher = more signal;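 also: A549 lung adenocarcinoma cells under basal conditions with no added stimulus; test concentration not given here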
[18] = test system: Lefty1; test: Lefty1 binders on small-molecule microarrays, primary screen, biochemical, small-molecule microarray, 635/667 nm fluorescence (AID 1139); settings: small-molecule microarray binding, fluorescence 635/667; higher = more signal
[19] = test system: wheat germ agglutinin (Triticum aestivum), Alexa647-labelled; test: wheat germ agglutinin binders on compound microarrays, profiling panel, artefact control for SMM control-protein annotation, biochemical, small-molecule microarray, 635/667 nm fluorescence (AID 1140); settings: WGA-A647 binding, 635 nm fluorescence, higher = more signal;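 also: score merges 667 nm feature emission with signal to noise over triplicate slides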
[20] = target: Luciferin 4-monooxygenase (Photinus pyralis) (UniProt P08659); test: firefly luciferase enzyme inhibitors, primary screen, biochemical, luminescence, purified enzyme, 2006 set (AID 1141); settings: SteadyGlo luminescence, 30 min, higher = more signal, called active from +8 up or from −8 down;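 also: cell-free assay with purified firefly luciferase at 100 ng per well in PBS; test concentration not given here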
Sequence of Luciferin 4-monooxygenase (Photinus pyralis) (P08659 whole entry, looked up): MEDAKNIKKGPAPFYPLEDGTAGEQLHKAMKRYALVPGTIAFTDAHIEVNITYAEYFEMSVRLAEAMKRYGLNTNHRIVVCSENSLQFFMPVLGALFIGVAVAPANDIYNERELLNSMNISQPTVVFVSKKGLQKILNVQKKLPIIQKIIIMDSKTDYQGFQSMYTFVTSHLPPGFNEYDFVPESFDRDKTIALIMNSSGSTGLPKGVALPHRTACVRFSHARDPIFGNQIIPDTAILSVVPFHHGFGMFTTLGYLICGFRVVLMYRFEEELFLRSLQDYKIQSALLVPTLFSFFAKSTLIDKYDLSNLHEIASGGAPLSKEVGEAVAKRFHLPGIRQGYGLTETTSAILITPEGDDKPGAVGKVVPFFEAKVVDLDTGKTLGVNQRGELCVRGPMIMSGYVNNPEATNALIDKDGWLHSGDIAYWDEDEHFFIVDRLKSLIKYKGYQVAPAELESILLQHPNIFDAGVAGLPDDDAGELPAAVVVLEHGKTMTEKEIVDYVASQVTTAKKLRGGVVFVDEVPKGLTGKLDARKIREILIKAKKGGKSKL

Sequence of Albumin (Bos taurus) (P02769 whole entry, looked up): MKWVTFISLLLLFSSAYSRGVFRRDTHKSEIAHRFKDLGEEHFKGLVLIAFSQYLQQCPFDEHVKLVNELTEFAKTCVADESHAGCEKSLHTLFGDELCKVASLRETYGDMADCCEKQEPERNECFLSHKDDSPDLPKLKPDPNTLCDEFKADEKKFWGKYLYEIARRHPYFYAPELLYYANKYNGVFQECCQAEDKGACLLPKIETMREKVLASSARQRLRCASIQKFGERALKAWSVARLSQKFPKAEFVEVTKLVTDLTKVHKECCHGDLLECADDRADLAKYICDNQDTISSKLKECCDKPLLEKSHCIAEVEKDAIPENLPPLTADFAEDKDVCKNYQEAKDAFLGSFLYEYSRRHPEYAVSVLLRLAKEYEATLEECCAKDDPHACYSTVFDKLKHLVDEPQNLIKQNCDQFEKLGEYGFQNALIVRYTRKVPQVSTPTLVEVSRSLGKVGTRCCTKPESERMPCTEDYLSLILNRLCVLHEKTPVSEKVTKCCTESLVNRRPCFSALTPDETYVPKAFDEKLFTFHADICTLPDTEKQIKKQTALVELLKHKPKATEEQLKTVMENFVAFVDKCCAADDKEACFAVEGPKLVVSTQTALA
Sequence of Concanavalin-A (Canavalia ensiformis) (P02866 whole entry, looked up): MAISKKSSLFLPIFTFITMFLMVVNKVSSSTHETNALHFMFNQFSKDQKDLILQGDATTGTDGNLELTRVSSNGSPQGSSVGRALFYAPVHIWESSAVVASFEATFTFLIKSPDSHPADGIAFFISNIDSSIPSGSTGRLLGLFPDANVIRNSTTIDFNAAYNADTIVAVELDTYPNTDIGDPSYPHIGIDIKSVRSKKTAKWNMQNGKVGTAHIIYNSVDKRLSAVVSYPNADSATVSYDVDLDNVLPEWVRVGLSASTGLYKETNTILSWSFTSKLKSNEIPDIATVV
Sequence of Follistatin (Homo sapiens) (P19883 whole entry, looked up): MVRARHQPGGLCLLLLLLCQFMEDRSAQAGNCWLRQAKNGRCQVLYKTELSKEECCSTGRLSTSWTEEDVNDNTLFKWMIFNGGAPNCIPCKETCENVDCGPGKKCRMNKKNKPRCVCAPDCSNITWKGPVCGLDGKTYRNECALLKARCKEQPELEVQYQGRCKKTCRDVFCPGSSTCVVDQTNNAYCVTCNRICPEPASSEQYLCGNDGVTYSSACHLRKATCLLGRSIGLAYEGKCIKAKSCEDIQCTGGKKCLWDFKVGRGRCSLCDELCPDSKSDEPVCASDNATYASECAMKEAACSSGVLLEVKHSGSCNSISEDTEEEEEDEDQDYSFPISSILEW
Sequence of Focal adhesion kinase 1 (Homo sapiens) (Q05397 whole entry, looked up): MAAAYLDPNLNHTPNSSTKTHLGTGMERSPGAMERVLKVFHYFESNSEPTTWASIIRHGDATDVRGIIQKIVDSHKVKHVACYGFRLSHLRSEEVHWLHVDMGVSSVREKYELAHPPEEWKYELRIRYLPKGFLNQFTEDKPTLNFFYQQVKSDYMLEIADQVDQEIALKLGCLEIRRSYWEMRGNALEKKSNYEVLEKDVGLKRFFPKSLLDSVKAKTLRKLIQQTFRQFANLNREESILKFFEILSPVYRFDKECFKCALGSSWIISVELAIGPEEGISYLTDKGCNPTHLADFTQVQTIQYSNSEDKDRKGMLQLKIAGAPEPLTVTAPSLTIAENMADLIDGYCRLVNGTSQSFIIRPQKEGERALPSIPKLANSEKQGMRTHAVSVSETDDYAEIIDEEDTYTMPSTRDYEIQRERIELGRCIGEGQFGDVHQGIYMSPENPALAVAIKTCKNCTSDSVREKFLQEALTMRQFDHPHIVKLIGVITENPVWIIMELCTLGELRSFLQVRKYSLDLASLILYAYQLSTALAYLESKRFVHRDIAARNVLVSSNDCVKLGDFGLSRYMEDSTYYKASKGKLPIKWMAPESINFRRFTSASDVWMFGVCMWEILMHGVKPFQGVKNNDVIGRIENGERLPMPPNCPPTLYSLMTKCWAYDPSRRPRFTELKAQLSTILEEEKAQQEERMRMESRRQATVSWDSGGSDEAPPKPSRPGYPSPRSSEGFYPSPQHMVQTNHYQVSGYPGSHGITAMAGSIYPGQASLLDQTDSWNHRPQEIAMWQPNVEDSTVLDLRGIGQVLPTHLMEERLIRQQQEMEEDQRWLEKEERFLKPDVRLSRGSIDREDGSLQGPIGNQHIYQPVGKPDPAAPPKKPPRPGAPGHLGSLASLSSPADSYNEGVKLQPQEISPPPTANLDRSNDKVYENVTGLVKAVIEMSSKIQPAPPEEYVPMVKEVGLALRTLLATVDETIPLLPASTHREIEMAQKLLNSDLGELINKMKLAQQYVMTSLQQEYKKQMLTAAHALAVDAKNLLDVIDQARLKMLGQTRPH
Sequence of Fibroblast growth factor 2 (Homo sapiens) (P09038 whole entry, looked up): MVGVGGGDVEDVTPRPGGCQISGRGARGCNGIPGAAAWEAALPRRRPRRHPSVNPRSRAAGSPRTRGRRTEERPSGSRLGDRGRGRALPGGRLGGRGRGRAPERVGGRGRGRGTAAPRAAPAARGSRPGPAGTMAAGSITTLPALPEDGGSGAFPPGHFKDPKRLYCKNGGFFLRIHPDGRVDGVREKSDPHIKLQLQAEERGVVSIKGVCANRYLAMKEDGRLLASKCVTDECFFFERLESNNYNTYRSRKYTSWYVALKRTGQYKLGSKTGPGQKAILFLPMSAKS

Row | Structure (SMILES) | composite z-score [1] | composite Z-score [2] | composite z-score [3] | composite z-score [4] | composite z-score [5] | composite z-score [6] | composite z-score [7] | composite z-score [8] | composite z-score [9] | composite z-score [10] | composite z-score [11] | composite z-score [12] | composite z-score [13] | composite z-score [14] | composite z-score [15] | composite z-score [16] | z-score [17] | composite z-score [18] | composite z-score [19] | z-score [20]
1 | O=C/C=C/c1ccc(-c2ccccc2)cc1 | -1.04 | -0.646 (inactive) | -0.172 | -0.0843 | -0.202 | -0.327 | 1.35 | -0.789 | 0.438 | -0.518 | -0.221 | -0.142 | -0.164 | -0.964 | 0.276 | -0.377 | 0.294 | -0.155 | -0.484 | 0.0686 (inactive)
2 | COCCOC(=O)N1C(=O)[C@@]2(c3cc(C#CCNC(N)=O)ccc31)[C@H](C(=O)Nc1nc3ccccc3s1)[C@H]1C(=O)O[C@H](c3ccccc3)[C@H](c3ccccc3)N1[C@@H]2c1ccc(O)cc1 | -0.376 | -0.263 (inactive) | 0.0203 | -0.0094 | 0.214 | 0.734 | 0.16 | 1.02 | 0.306 | 1.1 | 0.216 | 0.93 | 0.164 | 0.9 | 1.31 | 0.802 | -2.44 | 0.392 | 0.934 | -0.518 (inactive)
3 | CN1C(=O)C2C(C1=O)C1C=C(CCCO)C2C(C2CC2)N1C (stereo not given) | 0.913 | 0.178 (inactive) | -0.16 | -0.149 | 0.839 | 0.746 | -0.67 | -0.293 | -0.338 | -1.39 | -0.194 | -0.404 | 0.813 | -1.04 | -0.39 | 0.628 | 0.772 | -0.991 | 0.0425 | -0.224 (inactive)
4 | COC(=O)[C@@]1(Cc2ccc(F)cc2)[C@H]2c3cc(C(=O)N4CCCC4)n(Cc4ccc(C(F)(F)F)nc4)c3C[C@H]2CN1C(=O)c1ccccc1 | 1.05 | 0.136 (inactive) | 0.522 | -0.0013 | 0.579 | 3.01 | 0.4 | 1.23 | -1.41 | 0.962 | 1.2 | 1.19 | 1.16 | 1.01 | 1.38 | -0.71 | 1.3 | -0.13 | 1.06 | 3.14 (inactive)
5 | C=CCN1C(=O)[C@@]2(O[C@@H](CCO)[C@H]([Si](C)(C)c3ccc(OC)cc3)[C@H]2C)c2cc(N3CCCCC3=O)ccc21 | 0.446 | 0.734 (inactive) | 0.239 | -0.108 | 0.429 | 1.17 | 0.0635 | 0.702 | 0.285 | 0.901 | 2.63 | 1.16 | -0.19 | 0.745 | 1.36 | 0.821 | 0.225 | 1.23 | 0.302 | -0.0999 (inactive)
6 | CC[C@@H](O[Si](C#C[Si](C(C)C)(C(C)C)C(C)C)(C(C)C)C(C)C)c1cn([C@H](C)c2ccccc2)nn1 | -0.605 | 0.515 (inactive) | -0.016 | -0.171 | 0.0757 | 0.365 | 0.369 | 0.71 | 0.26 | 0.364 | 0.176 | 0.57 | 0.0506 | -0.0116 | 0.548 | 0.335 | -0.213 | 0.573 | 0.094 | -0.268 (inactive)
7 | COc1ccc(CCNC(=O)[C@@]2(C)c3ccccc3C(=O)N(Cc3ccc(OC(F)(F)F)cc3)[C@H]2c2ccc(CO)cc2)cc1 | -0.146 | 0.431 (inactive) | -0.104 | -0.163 | 0.611 | 1.37 | 0.687 | 1.3 | 0.309 | 0.781 | -0.0781 | 1.21 | 1.13 | 0.576 | 1.3 | 1.76 | 0.791 | 0.268 | 0.375 | -0.629 (inactive)
8 | COc1cc(CO)cc(I)c1O[C@H]1C=C(C(=O)NCCO)C[C@@H](N(CCN2CCOCC2)C(=O)C2CCCO2)[C@@H]1O (stereo not given in full) | -0.184 | 0.204 (inactive) | 0.0261 | -0.0684 | -0.107 | -0.61 | -0.0581 | -0.0878 | 0.365 | -0.0855 | 0.0704 | 0.413 | 0.192 | -0.0246 | 0.132 | 0.144 | 1.48 | 0.159 | -0.139 | -0.91 (inactive)
9 | COCCCNC(=O)[C@@]1(Cc2ccccc2I)c2ccccc2C(=O)N(C2CCCCC2)[C@H]1c1ccc(CO)cc1 | 0.653 | 0.732 (inactive) | -0.0377 | -0.112 | 0.544 | 2.36 | 0.386 | 1.03 | -0.415 | 0.75 | 0.912 | 1.02 | 0.312 | 0.544 | 0.926 | 1.29 | 0.438 | 0.812 | 0.772 | 0.948 (inactive)
10 | CCCCN1CC=CC23O[C@@H]4/C=C\CCCOC(=O)C4[C@H]2C(=O)N(CCCCCCO)[C@@H]3C1=O (stereo not given in full) | -0.768 | 0.276 (inactive) | -0.165 | -0.172 | 0.83 | 1.66 | 1.17 | 0.177 | -1.87 | -0.535 | 0.193 | -0.0399 | 0.0326 | -1.21 | -1.02 | -0.621 | 1.56 | -0.331 | -0.13 | -0.0067 (inactive)
